Test results: PubChem BioAssay (EPA / NIEHS)
Calls of active or inactive are those of the source. Rule for the calls: active = hit-call score of the fitted dose curve at least 0.9, where 1 is the maximum; inactive = score below 0.9.

Read-out: growth arrest and DNA damage 45 (GADD45B), GADD45B (gene 4616)
Assay: LTEA_HepaRG_GADD45B: Life Technologies and Expression Analysis (LTEA) Assay for growth arrest and DNA damage 45 (GADD45B) using HepaRG (AID 2283461)
Conditions: mRNA level, 48 h; actives raise or lower the signal
Protocol: LTEA_HepaRG is a cell based, multiplexed-readout assay that uses HepaRG, a human liver cell line, with measurements taken at 48 hours after chemical dosing on a 96-well plate.LTEA_HepaRG_GADD45B is one of 102 assay component(s) measured in the LTEA HepaRG cell culture assay. It is a marker of Cell proliferation, survival, death.Data from the assay component LTEA_HepaRG_GADD45B was analyzed into 1 endpoint. This assay endpoint, LTEA_HepaRG_GADD45B, was analyzed with bidirectional fitting relative to DMSO as the negative control and baseline of activity. Using a type of inducible reporter, measures of mRNA induction for gain or loss-of-signal activity can be used to understand regulation of transcription factor activity. To generalize the intended target to other relatable targets, this assay endpoint is annotated to the mutagenicity response intended target family, where the subfamily is Cell proliferation, survival, death.
A total of 1060 chemcials from the ToxCast library were tested in eight-point concentration-response experiments. Cell culture and cytotoxicity assays were conducted at Thermo Fisher Scientific's Custom Services facility (Madison, WI). A single lot of human HepaRG cells (Thermo Fisher Scientific, Frederick, MD) was used for the cell culture experiments. 96-well format collagen type I coated plates of human HepaRG cells were prepared using established methods. Briefly, cryopreserved HepaRG cells were thawed, plated at a density of approximately 100,000 cells/well in HepaRG Thaw, Plate, and General Purpose media (HPRG770, Thermo Fisher Scientific), and incubated for 48 hours. 0.5% DMSO was selected as vehicle control to balance the requisite need of DMSO in HepaRG cultures to maintain differentiation (for example, baseline metabolism, proportions of hepatocytes vs. cholangiocytes), while enabling further hepatic receptor pathway activation (for example, PXR and CAR) in response to chemical exposure. 48 hours after plating, the culture medium was replaced with HepaRG Serum-Free Incudtion Media. Cells were exposed to each test chemical in duplicate and maintained in CO2 incubators for another 48 hours. Chemical plates were thawed to room temperature and 200x concentrations of treatment groups were prepared. 8-point conentration-reponse curves were made with the highest exposure at 100 uM, followed by half-log dilutions, all in 0.5% DMSO. Each test plate contained variouse controls, induction positive controls (1mM phenobarbital), cytotoxicity positive controls ([…] aflatoxin B1), vehicle controls (0.5% DMSO), and total lysis controls (0.5% DMSO). Cell morphology images were taken using an Essen IncuCyte FLR automated microscope, with six 96-well plates imaged in about 24 minutes. Images were captured and exported and JPEG files. Spent culture media was transfered to black-well plates for the LDH assay, and remaining media was sorted at -80 C for later use. Cells were treated with RLT buffer and frozen until shipped for gene expression analysis. Total RNA was isolated from the cell suspension in 75 uL of Buffer RLT (Qiagen, Germantown, MD 20874) by Quintiles/Expression Analysis (Durham, NC) using a custom isolation procedure. Total RNA from each plate well was transferred to a preamplification plate. Fluidigm's 96.96 Dynamic ArrayTM (Fluidigm, Amsterdam, the Netherlands) technology was used for gene expression analyses by quantitative reverse transcription polymerase chain reaction (qRT-PCR, performed by Quintiles/Expression Analysis, Durham, NC)89. Standard TaqManTM Assays (Applied Biosystems/ThermoFisher Scientific, Foster City, CA) were used to assess the expression of 93 genes selected based on their selectivity and sensitivity to important hepatic receptors known to be modulated by environmental chemicals; importance in human hepatocyte functionality; and hepatotoxicity. […]

Row | Structure (SMILES) | outcome | AC50
1 | Cc1ccccc1[N+](=O)[O-] | inactive | 
2 | CCCCCCCCOC(=O)c1ccccc1C(=O)OCCCCCCCC | inactive | 
3 | c1ccc(-c2ccccc2)cc1 | inactive | 
4 | Oc1c(Cl)c(Cl)c(Cl)c(Cl)c1Cl |  | 15 µM (active)
5 | Cc1cc(O)ccc1Cl | inactive | 
6 | CN(C)CCO | inactive | 
7 | CC1=C2C[C@H]3[C@@H](CC=C4C[C@@H](O)CC[C@@]43C)[C@@H]2CC[C@]12O[C@@H]1C[C@H](C)CN[C@H]1[C@H]2C | inactive | 
8 | Clc1ccc(Cl)cc1 | inactive | 
9 | Cc1ccc(O)c(C)c1 | inactive | 
10 | CCNc1nc(NC(C)C)nc(SC)n1 | inactive | 
11 | CCOCCOC(C)=O | inactive | 
12 | c1cc2ccc3cccc4ccc(c1)c2c34 | inactive | 
13 | O=S(=O)(O)C(F)(F)C(F)(F)C(F)(F)C(F)(F)F | inactive | 
14 | CCOC(=O)C(O)(c1ccc(Cl)cc1)c1ccc(Cl)cc1 | inactive | 
15 | Cc1cc2c3c(c1)C(c1ccccc1)=N[C@@H](NC(=O)c1ccncc1)C(=O)N3CC2 | inactive | 
16 | CC(c1ccc(O)cc1)(c1ccc(O)cc1)c1ccc(O)cc1 |  | 35.9 µM (active)
17 | C1CC2OC2CC1C1CO1 (stereo not given) | inactive | 
18 | CC(C)C(=O)OCC(C)(C)C(OC(=O)C(C)C)C(C)C (stereo not given) | inactive | 
19 | COS(=O)(=O)OC | inactive | 
20 | C[C@]12CCC(=O)C=C1CC[C@@H]1[C@@H]2CC[C@]2(C)C(=O)CC[C@@H]12 | inactive | 

Row | Structure (SMILES) | outcome | AC50
21 | Clc1ccc(C(Cl)(Cl)Cl)cc1 | inactive | 
22 | C=CC(N)=O | inactive | 
23 | C[C@]12CCC(=O)C=C1CC[C@@H]1[C@@H]2CC[C@@]2(C)[C@H]1CC[C@]2(C)O | inactive | 
24 | COc1ccc(O)c(C(C)(C)C)c1 | inactive | 
25 | Cc1ccccc1O | inactive | 
26 | O=C(NC(=O)c1cc(F)c(F)cc1Cl)Nc1cc(F)ccc1N1CCC(C(=O)O)CC1 | inactive | 
27 | N#Cc1ccc(N(CC(N)=O)CC(F)(F)F)cc1C(F)(F)F | inactive | 
28 | O=S(=O)(O)C(F)(F)C(F)(F)C(F)(F)C(F)(F)C(F)(F)C(F)(F)F | inactive | 
29 | CC(C)(O)C(=O)Nc1ccc([N+](=O)[O-])c(C(F)(F)F)c1 | inactive | 
30 | CCOP(=S)(OCC)SCSC(C)(C)C | inactive | 
31 | ClC1=C(Cl)[C@]2(Cl)[C@@H]3[C@@H]4C[C@@H]([C@H]5O[C@@H]45)[C@@H]3[C@@]1(Cl)C2(Cl)Cl | inactive | 
32 | CCC(=O)O[C@H]1CC[C@H]2[C@@H]3CCC4=CC(=O)CC[C@]4(C)[C@H]3CC[C@]12C |  | 0.101 µM (active)
33 | CN(C)c1nc(=O)n(C2CCCCC2)c(=O)n1C | inactive | 
34 | CCSC(=O)N(CC)C1CCCCC1 | inactive | 
35 | O=NN(c1ccccc1)c1ccccc1 | inactive | 
36 | CCC(C)(CC)c1cc(NC(=O)c2c(OC)cccc2OC)on1 | inactive | 
37 | O=C(O)C(F)(F)C(F)(F)C(F)(F)C(F)(F)C(F)(F)C(F)(F)C(F)(F)C(F)(F)C(F)(F)F | inactive | 
38 | O=C(NC(=O)c1c(F)cccc1F)Nc1cc(Cl)c(OC(F)(F)C(F)F)c(Cl)c1 | inactive | 
39 | Cc1ccccc1CO[C@@H]1C[C@@]2(C(C)C)CC[C@]1(C)O2 | inactive | 
40 | ClC1=C(Cl)[C@]2(Cl)[C@@H]3[C@@H](Cl)[C@H]4O[C@H]4[C@@H]3C1(Cl)C2(Cl)Cl | inactive | 
